Data as given in PubChem BioAssay AID1529 (NMMLSC, 2009).
Hit rate of the full screen: of about 290,000 compounds, about 4,200 (1.4%) were called active.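 Rule for the calls: active = binding response more than 3 SD above or below the average of its plate-row segment, actives on both sides; inconclusive = wells at one plate position flagged as instrument error; inactive = the rest.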 Many of the other results were omitted from the sample, so actives are more common in it than they were.

Target: Mitogen-activated protein kinase kinase kinase 3 (Homo sapiens) (UniProt Q99759)
Experiment: modulators of MEKK3-MEK5 PB1 binding, primary screen, biochemical, wildtype MEKK3, multiplex bead flow cytometry, Alexa488-MEK5 (AID 1529);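 note: Alexa488 bead fluorescence after subtracting the streptavidin-only scavenger bead signal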
Details: bead-based flow cytometry, Alexa488-MEK5 binding to MEKK3; at 10 µM; actives lie on both sides; 0 = blocked by unlabeled MEK5, 100 = vehicle

Sequence of Mitogen-activated protein kinase kinase kinase 3 (Homo sapiens) (Q99759 whole entry, looked up): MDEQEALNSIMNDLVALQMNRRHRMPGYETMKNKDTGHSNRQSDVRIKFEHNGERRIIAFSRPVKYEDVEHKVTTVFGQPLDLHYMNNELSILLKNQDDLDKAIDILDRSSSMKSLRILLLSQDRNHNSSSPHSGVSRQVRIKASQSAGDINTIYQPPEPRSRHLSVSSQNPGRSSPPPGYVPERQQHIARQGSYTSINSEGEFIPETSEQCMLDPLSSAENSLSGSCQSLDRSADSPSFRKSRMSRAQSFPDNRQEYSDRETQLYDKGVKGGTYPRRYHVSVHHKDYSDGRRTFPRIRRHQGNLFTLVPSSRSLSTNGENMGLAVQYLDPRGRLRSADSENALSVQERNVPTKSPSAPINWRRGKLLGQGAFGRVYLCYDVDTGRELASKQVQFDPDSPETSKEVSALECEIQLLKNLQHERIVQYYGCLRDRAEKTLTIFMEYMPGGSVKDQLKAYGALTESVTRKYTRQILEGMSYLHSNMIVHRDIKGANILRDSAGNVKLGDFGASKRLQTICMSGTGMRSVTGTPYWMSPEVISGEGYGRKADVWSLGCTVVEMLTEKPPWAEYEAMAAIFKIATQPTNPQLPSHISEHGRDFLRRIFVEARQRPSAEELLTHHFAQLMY

Binding response (% of control), active:
COc1ccc(S(=O)(=O)N2CN(CCc3ccc(OC)c(OC)c3)c3nc4ccccc4nc32)cc1 64% [inhibitor]
O=C(NCC1CCCCC1)c1cc(S(=O)(=O)N2CCCCC2)ccc1N1CCOCC1 4% [inhibitor]
COc1ccc(C(=O)NCc2nnc(SCC(=O)NC3=NCCS3)n2C)cc1 71% [inhibitor]
CN(C)CCCN(C(=O)COc1ccccc1)c1nc2c(Cl)cccc2s1 35% [inhibitor]
CCOC(=O)Cc1csc(NC(=O)CSc2nc(C)cc(=O)[nH]2)n1 58% [inhibitor]
O=C(O)c1cc(Cl)c(Cl)cc1C(=O)Nc1cccc2ncccc12 128%
Cn1c(=O)c2c(nc(N/N=C/c3cccs3)n2Cc2ccc(Br)cc2)n(C)c1=O 131%
CCCc1nnc(SCC(=O)N2C(C)CCCC2C)n1CC (configuration not stated) 145%
CCO[C@H]1OC(C(=O)N2CCOCC2)=C[C@@H](c2ccc3c(c2)OCO3)[C@@H]1CCCO 81% [inhibitor]
CCOc1cc(C(=O)OCC(=O)Nc2cccc(C)c2)ccc1OCC(=O)N1CCOCC1 137%
CC(=O)Nc1ccc(NC(=O)COc2ccccc2C(=O)Nc2cccc(Cl)c2Cl)cc1 184%
N=C1/C(=C/c2cccn2-c2cccc([N+](=O)[O-])c2)C(=O)N=C2SC=CN12 135%
CN1C(=O)/C(=C\c2ccc(-c3ccccc3)o2)SC1=S 46% [inhibitor]
CCNC(=O)CSc1nc(-c2ccccc2)cs1 132%
O=C(c1ccco1)N1CCN(c2cccc(Cl)c2)CC1 2% [inhibitor]
COc1cc(-c2nc(-c3ccncc3)no2)cc(OC)c1OC 1% [inhibitor]
O=C(NNc1c2ccccc2nc2ccccc12)c1cc2ccccc2cc1O 69% [inhibitor]

Binding response (% of control), inactive:
CCOC(=O)c1cn[nH]c1NC(=S)Nc1ccccc1 93%
COc1cc(CNCc2ccc3c(c2)OCO3)c([N+](=O)[O-])cc1OC 95%
Cc1c(S(=O)(=O)NC(C)c2ccccc2)c(=O)n(C)c(=O)n1C (configuration not stated) 101%
Cc1ccc(O)c(/C=N/NC(=O)COc2ccc3c(C)cc(=O)oc3c2)c1 99%
Cc1ccc2occ(/C=N/NC(=O)c3ccccc3C)c(=O)c2c1 104%
CCOc1ccccc1CNS(=O)(=O)c1cc(-c2cc(C)no2)ccc1C 96%
CCC/C(O)=C1\C(=O)CC(C)(C)CC1=Nc1ccccc1OC 102%
Cc1cc(C)nc(NS(=O)(=O)c2ccc(N3C(=O)C4CCCCC4C3=O)cc2)n1 (configuration not stated) 101%
CCOC(=O)CCc1c(C)c(C#N)c2[nH]c3ccccc3n2c1=O 109%
Fc1ccc2c(c1)C(c1cccnc1)=NNC(c1cccs1)=N2 107%
CC1CCC(NC(=O)c2ccc(N3CCCC3=O)cc2)CC1 (configuration not stated) 104%
COC(=O)c1c(C)cc(O)c(C)c1O 102%
COC(=O)c1cccc(N(CC(=O)NCC2CCCO2)C(=O)CCC(=O)Nc2cc(C)on2)c1 (configuration not stated) 103%
CC(=O)O[C@H]1c2ccccc2-c2ccccc2[C@@H]1OC(C)=O 104%
Clc1ccc(-n2nnnc2-c2cnc(-c3ccccn3)nc2-c2cccs2)cc1 100%
Cc1nc2nc3c(cn2n1)C(=O)CC(c1ccccc1)C3 (configuration not stated) 95%
COc1ccc(S(=O)(=O)N2CCOCC2)cc1C(=O)NC1CCCCC1 103%
COc1ccc(NC(=O)COc2ccc(C(=O)c3ccc(F)cc3)cc2)cc1S(N)(=O)=O 100%
O=C(CCN1C(=O)[C@@H]2Cc3ccccc3CN2C1=O)NCCc1ccccc1 99%
COC(=O)c1cc(C(=O)OC)cc(N2C(=O)CC(N3CCN(c4ccccc4)CC3)C2=O)c1 (configuration not stated) 103%
CCOC(=O)/C=c1\s/c(=C\c2ccc(C#N)cc2)c(=O)n1CC(=O)Nc1cccc(C)c1C 102%
COc1ccccc1NC(=S)N1CCN(C(c2ccccc2)c2ccccc2)CC1 102%
CC(=O)Nc1ccc(NC(=S)NC(=O)c2ccc([N+](=O)[O-])c(C)c2)cc1 97%
O=C1CC(N2CCN(c3ccc(F)cc3)CC2)C(=O)N1c1ccccc1 (configuration not stated) 100%
COc1ccccc1CNC(=O)C1CCN(C(=O)[C@@H]2Cc3ccccc3CN2)CC1 101%
C=CCn1c(-c2ccc3[nH]c(C)c(C)c3c2)n[nH]c1=S 105%
CC(=O)C1=C(O)C(=O)N(c2ccc(Br)cc2)C1c1ccc([N+](=O)[O-])cc1 (configuration not stated) 98%
Cc1onc(-c2ccccc2Cl)c1C(=O)NCCn1ccc2ccccc21 98%
Cc1ccc(S(=O)(=O)N[C@@H](Cc2ccccc2)C(=O)N2CCC(C(=O)N[C@H](C(=O)O)C(C)O)CC2)cc1 (some centres not stated) 107%
C/C(=N\NC(=O)Cc1ccc(F)cc1)c1ccc(F)cc1 98%
CCc1ccc(N(CC(=O)Nc2sc3c(c2C(=O)OC)CCCC3)S(C)(=O)=O)cc1 92%
CC(C)Oc1ccc(CCC(=O)NNC(=S)NCc2ccccc2)cc1 95%
NC(=O)C1=C[C@@H](c2ccc3c(c2)OCO3)C[C@@H](OCCCCO)O1 102%
O=C(CN1CCN(Cc2ccccc2)CC1)Nc1ccc(F)c(F)c1 104%
O=C(Cc1ccccc1)NNS(=O)(=O)c1ccc([N+](=O)[O-])cc1 95%
CNC[C@H](CC1CCCCC1)NC[C@H](NCCC1CCCC1)[C@H](C)O 102%
O=C(OCc1cc2ccccc2[nH]c1=O)c1cccnc1 109%
Cc1noc(C)c1S(=O)(=O)Nc1ccc(C(=O)O)cc1 98%
COc1ccc(S(=O)(=O)N2CCOC2CNC(=O)C(=O)NCc2ccc(F)cc2)cc1 (configuration not stated) 98%
CC(C)(C)NC(=O)/C(=C/c1cccnc1)NC(=O)c1ccco1 101%
O=C(O)c1cc(S(=O)(=O)N(Cc2ccccc2)c2cccc(C(F)(F)F)c2)ccc1Cl 106%
O=C(CC(c1ccccc1)c1ccccc1)NCC(O)c1ccc([N+](=O)[O-])cc1 (configuration not stated) 101%
Cc1ccc(N2CCN(C3=NC(=O)/C(=C\c4cccs4)S3)CC2)cc1 98%
CC1(OC(=O)C2CCCC2)C(=O)C=C2C=C(c3ccc(C#N)cc3)OC=C2C1=O (configuration not stated) 94%
Cc1cnc(CN(C)C(=O)C2CCC(=O)N(CCc3cccc(F)c3)C2)[nH]1 (configuration not stated) 104%
Cc1ccc(S(=O)(=O)N(C)CC(=O)OCC(=O)Nc2ccccc2)cc1 94%
Cc1cccc(NC(=O)CCN2CC(C)CC(C)C2)c1 (configuration not stated) 107%
CCOC(=O)/C=C/c1ccc(C(F)(F)F)cc1S(=O)(=O)NC(C)(C)C 100%
CCN1/C(=C/c2ccc3ccc(C)cc3[n+]2CC)Sc2ccccc21 95%
CCn1cc(CN2CCN(CC(C)(C)C)C(CCO)C2)c2ccccc21 (configuration not stated) 107%
O=C(CN(C(=O)c1nsc(Cl)c1Cl)c1cccc(F)c1)NC1CCCC1 99%
O=C(Nc1ccc2oc(-c3ccc4ccccc4c3)nc2c1)c1cccs1 121%
O=C(CSc1ccc(C(F)(F)F)cc1[N+](=O)[O-])NCCOc1ccccc1 94%
CCOC(=O)c1cc2occc2n1CC(=O)NC1CCC(C)CC1 (configuration not stated) 104%
CCOc1ccccc1NC(=S)N1CCN(c2cccc(C)c2C)CC1 102%
CCOC(=O)Cn1c(O)c(N=NC(=O)CNC(=O)Cc2ccccc2)c2ccccc21 99%
Cc1[nH]n(-c2ccccc2)c(=O)c1/C=N/NC(=O)c1ccoc1C 108%
NS(=O)(=O)c1ccc2nc(NC(=O)C3=COCCO3)sc2c1 100%
Cc1c(C)c(C)c2[nH]c(=S)[nH]c2c1C 101%
Cc1cc(-c2csc(N)n2)c(C)n1Cc1ccccc1 91%
Cc1nc(-c2ccc(Cl)cc2)sc1C1(C)CC(c2ccc(Br)cc2)=NO1 (configuration not stated) 100%
Cc1noc(C)c1C(=O)OCC(=O)/C=C1\N(C)c2ccccc2C1(C)C 100%
C=C(C)CNC(=O)c1ccc(OC2CCN(C(=O)COC)CC2)cc1 105%
CCCn1c(C)cc(/C=C(\C#N)C(=O)OCC(=O)Nc2cc(OC)c(OC)c(OC)c2)c1C 101%
CC(C)CN(Cc1c(O)ccc2c(=O)c(-c3ccccc3)coc12)CC(C)C 102%
COc1ccc(C(=O)NC(=S)NC2CCCCC2)cc1 106%
FC(F)Oc1ccc(NC(=S)NCc2ccco2)cc1Cl 99%
Cc1cccnc1NC(=O)Cn1c(=O)oc2ccccc21 103%
Cc1cc(/C=C2/C(=N)N3C(=NC2=O)SN=C3S(C)(=O)=O)c(C)n1-c1ccccc1 96%
CC(C)CNS(=O)(=O)c1ccc(CCC(=O)NCc2ccc(Cl)cc2)cc1 96%
CCC(CC)COC(=O)C1=C(C)NC(=O)NC1c1ccc([N+](=O)[O-])cc1 (configuration not stated) 105%
O=C(O)CCCN1C(=O)c2ccccc2Sc2ncccc21 107%
COc1ccc(CNC(=O)C2CCN(S(=O)(=O)c3ccc(SC)cc3)CC2)cc1 101%
COc1ccc(CN(C)C(=O)Cc2ccsc2)c(OC)c1OC 103%
COC(C[C@@H](O)C[C@@H](O)[C@H](C)OCc1ccccc1)OC 101%
